Eleven compounds from PubChem BioAssay (NCI) can be followed below.

Where “and” joins values, the source holds several entries; their conditions need not be identical. Equal values may be shown once. This is part of a sample that, as a whole, favours compounds with a hit. Of some 83,000 tested, about 20% had one in any assay.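 A percent growth of 40 corresponds to 60% growth inhibition; 0 means no net growth; -100 means all cells died. Active threshold: below 10.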 Values without a mark were called inactive. Calls of active or inactive are those of the source.

Some test systems named below: T-47D breast; BT-549 breast; MDA-MB-435 melanoma; SW-620 colon; MCF7 breast; HCT-116 colon; HCC-2998 colon; KM12 colon.
Holding throughout (test): NCI-60 one-dose screen, 48 h (100 = growth as untreated, 0 = no growth, -100 = all killed)

Turning to `Cc1ccccc1SSc1ccccc1C`, the growth with T-47D breast (10 µM unless noted) is 101%; in the assay on BT-549 breast (10 µM unless noted) it was 83.9%; with MDA-MB-435 melanoma (10 µM unless noted), 110%; in the assay on SW-620 colon (10 µM unless noted), 55%; with MCF7 breast (10 µM unless noted), 56.1%; with HCT-116 colon (10 µM unless noted), 55%. Further, the growth in the assay on HCC-2998 colon (10 µM unless noted) is 128%; in the assay on KM12 colon (10 µM unless noted) it was 96.9%.

In the case of `COc1ccc(-c2cc3cnc4ccccc4c3oc2=O)cc1`, the growth in the assay with T-47D breast (10 µM unless noted) is 87.1%; with BT-549 breast (10 µM unless noted), 101%; with MDA-MB-435 melanoma (10 µM unless noted) it was 98.6%; with SW-620 colon (10 µM unless noted), 95.8%; with MCF7 breast (10 µM unless noted), 86.9%; in the assay on HCT-116 colon (10 µM unless noted) it was 93.3%. Also, the growth was 89.2% in the assay with HCC-2998 colon (10 µM unless noted) and 103% with KM12 colon (10 µM unless noted).

On to `CCCCCCCCCCCCCCCCCCn1cc(COc2ccc(C=O)cc2)nn1`, for which the growth in the assay with T-47D breast (10 µM unless noted) is 88.6%; in the assay on BT-549 breast (10 µM unless noted), 100%; with MDA-MB-435 melanoma (10 µM unless noted), 109%; in the assay on SW-620 colon (10 µM unless noted) it was 104%; in the assay with MCF7 breast (10 µM unless noted), 92.8%; in the assay with HCT-116 colon (10 µM unless noted), 76.8%. Further, the growth was 99.8% in the assay with HCC-2998 colon (10 µM unless noted) and 86.3% with KM12 colon (10 µM unless noted).

As for `CN(C)CCNc1ncc(F)c(-c2cnc3cc(-c4cnn(C)c4)ccn23)n1`, the growth with T-47D breast (0.005 µM) was 110%; in the assay on T-47D breast (30 µM), 81.7%; with BT-549 breast (0.005 µM), 97.8%; in the assay on BT-549 breast (30 µM), 69.4%; in the assay with MDA-MB-435 melanoma (0.005 µM), 101%; in the assay with MDA-MB-435 melanoma (30 µM) it was 43.1%. The growth in the assay with SW-620 colon (0.005 µM) was 103%; in the assay with SW-620 colon (30 µM), 25.7%; with MCF7 breast (0.005 µM) it was 93.9%; in the assay with MCF7 breast (30 µM), 49.5%; with HCT-116 colon (0.005 µM), 100%; in the assay on HCT-116 colon (30 µM), 24.3%. The growth in the assay on HCC-2998 colon (0.005 µM) is 116%; in the assay on HCC-2998 colon (30 µM) it was 54.5%; in the assay on KM12 colon (0.005 µM) it was 87.8%; with KM12 colon (30 µM), 10.7%.

Regarding `O=C(/C=C/c1cccc(Oc2ccc(Cl)cc2)c1)c1ccccc1`, the growth in the assay on T-47D breast (10 µM) was 77%; in the assay on T-47D breast (100 µM), -72% (active); in the assay on BT-549 breast (10 µM) it was 102%; with BT-549 breast (100 µM), -61.3% (active); in the assay on MDA-MB-435 melanoma (10 µM), 94.8%; in the assay on MDA-MB-435 melanoma (100 µM), -84.8% (active). The growth in the assay with SW-620 colon (10 µM) was 19.7%; in the assay with SW-620 colon (100 µM) it was -69.7% (active); in the assay on MCF7 breast (10 µM) it was 11.5%; in the assay with MCF7 breast (100 µM) it was -45.3% (active); in the assay with HCT-116 colon (10 µM) it was 55.9%; in the assay on HCT-116 colon (100 µM), -82.2% (active). The growth was 107% in the assay on HCC-2998 colon (10 µM), -97.8% (active) with HCC-2998 colon (100 µM), 75.3% in the assay with KM12 colon (10 µM) and -76.8% (active) in the assay on KM12 colon (100 µM).

`NC(N)=NC(N)=NCCCc1ccco1`: the growth with T-47D breast (10 µM unless noted) was 106%; with BT-549 breast (10 µM unless noted), 115%; in the assay on MDA-MB-435 melanoma (10 µM unless noted), 110%; in the assay with SW-620 colon (10 µM unless noted), 94.5%; in the assay with MCF7 breast (10 µM unless noted) it was 106%; with HCT-116 colon (10 µM unless noted), 108%. In addition, the growth in the assay with HCC-2998 colon (10 µM unless noted) is 106%; in the assay with KM12 colon (10 µM unless noted) it was 101%.

For the compound `CCn1cc(C(=O)NN=C2CCCC2)c(=O)c2ccc(C)nc21`, the growth is 89% with T-47D breast (10 µM unless noted); 83.5% in the assay on BT-549 breast (10 µM unless noted); 86.9% in the assay with MDA-MB-435 melanoma (10 µM unless noted); 93% in the assay on SW-620 colon (10 µM unless noted); 83.4% in the assay with MCF7 breast (10 µM unless noted); 89.1% in the assay on HCT-116 colon (10 µM unless noted). Further, the results for the growth in the assay on HCC-2998 colon (10 µM unless noted) and with KM12 colon (10 µM unless noted) were 89.6% and 94.7%, respectively.

As for `O=C(/C=C\c1ccc(Cl)c(Cl)c1)c1ccccc1`, the growth in the assay on T-47D breast (10 µM unless noted) was 77.4% and 86.9%; with BT-549 breast (10 µM unless noted) it was 103%; in the assay on MDA-MB-435 melanoma (10 µM unless noted), 70.5% and 100%; with SW-620 colon (10 µM unless noted), 31.9% and 95.1%; in the assay on MCF7 breast (10 µM unless noted), 18.8% and 28.2%; with HCT-116 colon (10 µM unless noted), 22.7% and 62.1%. Moreover, the growth was 95.2% and 104% in the assay with HCC-2998 colon (10 µM unless noted); 96.6% in the assay with KM12 colon (10 µM unless noted).

For the compound `COc1ccc(C(=O)/C=C/c2ccc(OCc3cccc(C(F)(F)F)c3)c(OC)c2)cc1OC`, the growth in the assay on T-47D breast (10 µM) was 54.2%; in the assay with T-47D breast (100 µM), 11.3%; in the assay with BT-549 breast (10 µM), 95.2%; with BT-549 breast (100 µM), -41.3% (active); in the assay on MDA-MB-435 melanoma (10 µM) it was 86.3%; with MDA-MB-435 melanoma (100 µM) it was 12%. The growth in the assay on SW-620 colon (10 µM) is 59.1%; in the assay with SW-620 colon (100 µM), 6.75% (active); with MCF7 breast (10 µM), 40%; in the assay on MCF7 breast (100 µM) it was 6.42% (active); in the assay on HCT-116 colon (10 µM) it was 52.3%; in the assay on HCT-116 colon (100 µM), 3.91% (active). Also, the growth with HCC-2998 colon (10 µM) was 105%; in the assay on HCC-2998 colon (100 µM) it was 10.8%; in the assay with KM12 colon (10 µM) it was 72.5%; in the assay with KM12 colon (100 µM), 12.4%.

As to `[2H]C([2H])([2H])Oc1cccc(/C=C/C(=O)/C=C(/C=C/c2cccc(OC([2H])([2H])[2H])c2OC([2H])([2H])[2H])OB(F)F)c1OC([2H])([2H])[2H]`, the growth is 50.6% in the assay on T-47D breast (10 µM unless noted); 86.2% in the assay on BT-549 breast (10 µM unless noted); 57% in the assay on MDA-MB-435 melanoma (10 µM unless noted); 46.7% in the assay with SW-620 colon (10 µM unless noted); 26.2% in the assay with MCF7 breast (10 µM unless noted); 41.5% in the assay with HCT-116 colon (10 µM unless noted). For the same compound, the growth in the assay with HCC-2998 colon (10 µM unless noted) was 122%; in the assay with KM12 colon (10 µM unless noted), 92.2%.

Take `CCCCCCCC/C=C\CCCCCCCCOc1ccccc1CC(=O)NCC[N+]1(C)CCOCC1`: the growth in the assay with T-47D breast (10 µM unless noted) is 84.4%; in the assay on BT-549 breast (10 µM unless noted) it was 82.3%; in the assay on MDA-MB-435 melanoma (10 µM unless noted), 95.8%; in the assay with SW-620 colon (10 µM unless noted), 81.7%; with MCF7 breast (10 µM unless noted) it was 82.2%; in the assay on HCT-116 colon (10 µM unless noted), 71.8%. The results for the growth in the assay with HCC-2998 colon (10 µM unless noted) and in the assay on KM12 colon (10 µM unless noted) were 45.4% and 47.3%, respectively.
